These results are taken from PubChem BioAssay (Tox21).

The target in test [1] is Thyrotropin receptor (Homo sapiens) (UniProt P16473). As to the kind of experiment: qHTS assay to identify small molecule antagonists of the thyroid stimulating hormone receptor (TSHR) signaling pathway (AID 1259385; calls by dose curve; note: nearly all actives have a fitted effect of over 20% in size). A digest of the protocol: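 TSHR-HEK293 cells (800/well) plated 18 h, then compounds with Ro20-1724 and TSH at 1.5 ng/mL final, 30 min at room temperature. cAMP quantified by HTRF (cAMP-d2/anti-cAMP-cryptate, 1 h); 15 concentrations in triplicate.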
Background: In qHTS, concentration-response curves come from the screen itself.

The target in test [2] is Progesterone receptor (Homo sapiens) (UniProt P06401). As to the kind of experiment: qHTS assay to identify small molecule agonists of the progesterone receptor (PR) signaling pathway (AID 1346784; calls by dose curve; note: nearly all actives have a fitted effect of over 30% in size). A digest of the protocol:
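The screen uses PR-UAS-bla HEK 293T cells in charcoal-stripped serum (2%). Compounds are applied for 16 hr at 37C after a 6 hr pre-incubation, and reporter activity is detected with a FRET beta-lactamase substrate after 2 hr at room temperature.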

Test [3] shares this target. As to the kind of experiment: qHTS assay to identify small molecule antagonists of the progesterone receptor (PR) signaling pathway (AID 1346795; active = well fitted inhibition curve with a large enough effect in the signal ratio in the repeat runs, not every such curve was filed as active; the % refers to the signal ratio). A digest of the protocol:
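After 6 hr plating at 37C in 2% stripped-serum medium, PR-UAS-bla HEK293T cells got compounds, then 1 nM R5020. Sixteen hours later, LiveBLAzer substrate was applied for 2 hr at room temperature and fluorescence was recorded.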

Test [4] in a line: qHTS assay to identify small molecule antagonists of the progesterone receptor (PR) signaling pathway - cell viability counter screen (AID 1346798). Note: series mostly up to about 92 µM; nearly all actives have a fitted effect of over 50% in size. A digest of the protocol: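 Viability was determined by ATP-based luminescence (CellTiter-Glo) in PR-UAS-bla HEK293T cells cultured in 2% charcoal-stripped serum and incubated 16 hr with compounds under R5020 stimulation.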
The nature of test [5]: qHTS assay to identify small molecule antagonists of the TGF-beta/Smad signaling pathway - cell viability counter screen (AID 1346824). Note: nearly all actives have a fitted effect of over 50% in size. The essentials:
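SBE-bla HEK 293T cells, incubated overnight, then compound plus 0.25 ng/mL TGF-beta1 (stock added) for 5 hr at 37 C. Viability was read in the same wells by CellTiter-Glo luminescence after 30 min at room temperature.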

Test [6] can be described thus: qHTS assay to identify small molecule agonists of the TGF-beta/Smad signaling pathway - cell viability counter screen (AID 1346829). Note: top concentration of the series differs between compounds; nearly all actives have a fitted effect of over 45% in size. A digest of the protocol: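 CellTiter-Glo luminescence readout; SBE-bla HEK 293T cells, overnight plating, compound 5 hr at 37 C/5% CO2, then bla substrate 2 hr RT, then CellTiter-Glo 30 min RT.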
Test [7] is described as follows: qHTS assay to identify small molecule agonists of the TGF-beta/Smad signaling pathway (AID 1346859; active = well fitted activation curve with a large enough effect in the signal ratio in the repeat runs, not every such curve was filed as active; the % refers to the signal ratio; note: series mostly up to about 77 µM). The essentials:
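Dual-wavelength fluorescence (460/530 nm emission) quantified beta-lactamase expression under the Smad binding element in HEK 293T cells following 5 hr compound treatment at 37 C.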

Test [8] concerns the target Thyrotropin-releasing hormone receptor (Homo sapiens) (UniProt P34981). As to the kind of experiment: qHTS assay to identify small molecule antagonists of the thyrotropin-releasing hormone receptor (TRHR) signaling pathway (AID 1346877; active = well fitted inhibition curve with a large enough effect in the repeat runs, not every such curve was filed as active; note: series mostly up to about 51 µM). A digest of the protocol:
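Antagonism is measured as suppression of the calcium response to 1 nM TRH in TRHR-HEK293 cells that have been dye-loaded for 2 h at 37 °C after overnight plating. Each compound is tested at 15 concentrations in triplicate.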

Test [9] shares this target. Briefly: qHTS assay to identify small molecule agonists of the thyrotropin-releasing hormone receptor (TRHR) signaling pathway (AID 1346891; calls by dose curve;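 note: HEK293 cells expressing TRHR with calcium dye readout; series mostly up to about 58 µM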). The essentials:
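Kinetic fluorescence (3 min, 1 s intervals) reported intracellular calcium after compound transfer onto TRHR-Hek293 cells pre-loaded with dye for 2 h at 37 °C.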

The nature of test [10]: Human pregnane X receptor (PXR) small molecule agonists, qHTS cell viability counter screen (AID 1346977). Note: nearly all actives have a fitted effect of over 50% in size. A digest of the protocol: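 HepG2 cells stably carrying the PXR-Luc reporter are cultured with 5% charcoal-stripped FBS and treated with compounds for 24hr. CellTiter-Fluor is added at 23hr and fluorescence is read after 1hr.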
Test [11] can be described thus: Caspase-3/7 induction in HepG2 cells by small molecules, qHTS assay (AID 1346978). Note: nearly all actives have a fitted effect of over 15% in size. A digest of the protocol:
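Wild-type HepG2 cells, 2,000/well, settled 5 hr at 37 C and 5% CO2, then compound-treated for 17 hr; caspase-3/7 activity read by luminescent Caspase-Glo 3/7 after 30 min at room temperature.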

Test [12] can be described thus: Caspase-3/7 induction in CHO-K1 cells by small molecules, qHTS cell viability counter screen (AID 1346979). Note: nearly all actives have a fitted effect of over 35% in size. The essentials: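 Seeding: 1,500 CHO-K1 cells/well. Rest: 5hr, 37C. Treatment: compounds in DMSO, 16hr. Read: CellTiter-Fluor, 1hr, fluorescence.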
Test [13] is described as follows: Caspase-3/7 induction in CHO-K1 cells by small molecules, qHTS assay (AID 1346980). Note: nearly all actives have a fitted effect of over 15% in size. A digest of the protocol:
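Wild-type CHO-K1 cells exposed to compounds for 17hr at 37 C, 5% CO2. Caspase-3/7 activity then measured by Caspase-Glo 3/7 luminescence after 30min at room temperature.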

A short description of test [14]: Caspase-3/7 induction in HepG2 cells by small molecules, qHTS cell viability counter screen (AID 1346981). Note: series mostly up to about 92 µM; nearly all actives have a fitted effect of over 30% in size. A digest of the protocol:
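Cell viability is measured as a cytotoxicity counter screen alongside the Caspase-Glo 3/7 readout in identical wells. Wild-type HepG2 cells are treated with test compounds for 16 hr at 37 C before CellTiter-Fluor addition and a 1-hr incubation.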

In test [15] the target is Nuclear receptor subfamily 1 group I member 2 (Homo sapiens) (UniProt O75469). Briefly: Human pregnane X receptor (PXR) small molecule agonists, qHTS assay (AID 1346982). Note: nearly all actives have a fitted effect of over 35% in size. Note: potency is the fitted concentration of half-maximal effect. A digest of the protocol:
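Cells: HepG2 stably carrying PXR-Luc. Medium held 5% charcoal-stripped FBS. Compounds in DMSO added after 5 hr plating, incubated 24 hr, then luminescence quantified with ONE-Glo.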

A short description of test [16]: qHTS assay to identify small molecule agonists of the estrogen receptor alpha (ER-alpha) signaling pathway in the presence of an antagonist - cell viability counter screen (AID 1259386).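 Note: series mostly up to about 92 µM; cells exposed to compounds for 22 h at 37 °C before the viability read; nearly all actives have a fitted effect of over 30% in size.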 A digest of the protocol: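 Cytotoxicity was measured in parallel with the ERE-luciferase agonist screen, in the same wells. The cells were VM7Luc4E2, which endogenously express ER-alpha, and treatment was with compounds plus 10.0nM ICI-182,780 for 22hr.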

The target in test [17] is Nuclear receptor subfamily 1 group I member 2 (Rattus norvegicus) (UniProt Q9R1A7). Briefly: Rat pregnane X receptor (rPXR) activation by small molecules, qHTS assay (AID 1346983). Note: nearly all actives have a fitted effect of over 20% in size. To be noted: rPXR luciferase reporter cells, One-Glo luminescence, 24 h; max activation: active compounds read high. A digest of the protocol: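 Cell-based rPXR activation assay: rPXR cells, 2,000 per well, rested 5hr at 37 C, then exposed to compounds in DMSO for 24 hr at 37 C. Luciferase activity read by One-Glo luminescence after 30 min at room temperature.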

The target of test [18] is Nuclear receptor subfamily 1 group I member 2 (Homo sapiens) (UniProt O75469). Briefly: CYP3A4 induction through human pregnane X receptor (PXR) by small molecules, qHTS assay (AID 1346984). Note: nearly all actives have a fitted effect of over 40% in size. The essentials: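 Quantitative HTS in DPX-2 cells, i.e. HepG2 transfected with PXR response element and CYP3A4-promoter luciferase. Compounds in DMSO incubated 24hr at 37C; then P450-Glo CYP3A4 substrate, 3uM final, 3hr; One-Glo luminescence.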

Test [19] is described as follows: qHTS assay to identify small molecule agonists of the progesterone receptor (PR) signaling pathway - cell viability counter screen (AID 1346799; calls by dose curve; note: nearly all actives have a fitted effect of over 45% in size). A digest of the protocol: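 Viability was scored by ATP luminescence (CellTiter-Glo, 30 min, room temperature) in the same wells used for the reporter readout, after 16 hr compound exposure of PR-UAS-bla HEK293T cells.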

The structures appear in SMILES notation. Values without a mark were called inactive. Records with an inconclusive call do not appear. Active and inactive are the calls of the source. Unless noted, calls come from the whole dose curve; as a rule, active = well fitted curve in the direction sought with a large enough effect in the repeat runs; inconclusive = weak or mixed curves; inactive = no such curve, though single readings can be large; an effect the other way counts as inactive or inconclusive.
% is set by controls: 0 for no effect and ±100 for the full control effect.

Sequence of Thyrotropin receptor (Homo sapiens) (P16473 whole entry, looked up): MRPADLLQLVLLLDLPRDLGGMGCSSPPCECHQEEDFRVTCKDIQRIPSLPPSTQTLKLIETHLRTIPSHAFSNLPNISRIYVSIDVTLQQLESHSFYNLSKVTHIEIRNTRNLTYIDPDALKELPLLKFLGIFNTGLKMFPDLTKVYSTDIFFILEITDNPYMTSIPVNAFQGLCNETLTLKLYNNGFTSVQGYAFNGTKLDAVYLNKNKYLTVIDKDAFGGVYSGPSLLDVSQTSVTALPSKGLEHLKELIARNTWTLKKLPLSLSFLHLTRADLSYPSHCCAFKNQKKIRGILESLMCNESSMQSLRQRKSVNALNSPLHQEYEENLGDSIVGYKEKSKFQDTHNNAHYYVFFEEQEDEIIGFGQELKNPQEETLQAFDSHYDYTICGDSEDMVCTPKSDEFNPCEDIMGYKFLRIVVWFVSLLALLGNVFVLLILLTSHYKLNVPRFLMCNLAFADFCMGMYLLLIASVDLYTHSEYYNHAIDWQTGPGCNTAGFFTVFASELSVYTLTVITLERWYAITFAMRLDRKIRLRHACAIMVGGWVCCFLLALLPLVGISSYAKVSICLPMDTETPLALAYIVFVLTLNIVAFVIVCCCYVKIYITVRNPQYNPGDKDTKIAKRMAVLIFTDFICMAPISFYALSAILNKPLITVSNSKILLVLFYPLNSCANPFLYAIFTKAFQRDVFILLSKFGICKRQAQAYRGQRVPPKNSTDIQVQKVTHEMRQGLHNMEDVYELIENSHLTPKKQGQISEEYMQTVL
Sequence of Progesterone receptor (Homo sapiens) (P06401 whole entry, looked up): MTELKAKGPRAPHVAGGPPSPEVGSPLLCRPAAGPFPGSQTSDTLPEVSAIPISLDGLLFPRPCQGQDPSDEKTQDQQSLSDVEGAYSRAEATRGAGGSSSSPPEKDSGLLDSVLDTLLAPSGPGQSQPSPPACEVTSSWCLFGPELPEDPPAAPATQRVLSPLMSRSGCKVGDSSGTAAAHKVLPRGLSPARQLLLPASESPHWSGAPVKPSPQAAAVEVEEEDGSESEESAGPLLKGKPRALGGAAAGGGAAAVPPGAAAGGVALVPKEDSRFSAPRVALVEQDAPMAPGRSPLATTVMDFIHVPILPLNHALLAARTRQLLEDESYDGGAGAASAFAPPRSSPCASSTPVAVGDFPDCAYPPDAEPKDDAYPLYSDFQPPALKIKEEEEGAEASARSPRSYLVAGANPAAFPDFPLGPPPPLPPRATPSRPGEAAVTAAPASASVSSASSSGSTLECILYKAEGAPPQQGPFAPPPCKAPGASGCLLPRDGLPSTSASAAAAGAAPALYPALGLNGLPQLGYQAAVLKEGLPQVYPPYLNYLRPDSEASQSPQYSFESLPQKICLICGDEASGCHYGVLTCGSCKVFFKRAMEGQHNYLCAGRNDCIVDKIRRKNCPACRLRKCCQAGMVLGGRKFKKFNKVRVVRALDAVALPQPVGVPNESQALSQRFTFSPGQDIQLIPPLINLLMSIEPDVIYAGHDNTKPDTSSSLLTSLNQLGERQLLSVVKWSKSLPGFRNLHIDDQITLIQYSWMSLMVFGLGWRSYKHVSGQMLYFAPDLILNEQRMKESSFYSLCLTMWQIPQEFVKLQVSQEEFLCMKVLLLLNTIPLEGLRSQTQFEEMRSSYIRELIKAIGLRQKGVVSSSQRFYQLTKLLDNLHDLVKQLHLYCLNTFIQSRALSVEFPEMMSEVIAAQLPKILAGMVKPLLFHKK
Sequence of Nuclear receptor subfamily 1 group I member 2 (Homo sapiens) (O75469 whole entry, looked up): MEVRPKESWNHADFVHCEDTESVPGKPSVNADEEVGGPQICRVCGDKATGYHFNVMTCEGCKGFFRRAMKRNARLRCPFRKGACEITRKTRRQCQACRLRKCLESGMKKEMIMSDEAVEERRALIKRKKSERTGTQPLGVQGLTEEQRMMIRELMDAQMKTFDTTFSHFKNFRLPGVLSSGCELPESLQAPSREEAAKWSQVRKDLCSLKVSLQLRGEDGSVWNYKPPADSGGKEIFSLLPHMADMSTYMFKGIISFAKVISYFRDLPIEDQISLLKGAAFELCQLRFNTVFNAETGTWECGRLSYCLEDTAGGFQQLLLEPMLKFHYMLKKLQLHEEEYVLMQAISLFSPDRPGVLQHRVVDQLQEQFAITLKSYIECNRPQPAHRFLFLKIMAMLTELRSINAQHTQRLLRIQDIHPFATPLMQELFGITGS
Sequence of Thyrotropin-releasing hormone receptor (Homo sapiens) (P34981 whole entry, looked up): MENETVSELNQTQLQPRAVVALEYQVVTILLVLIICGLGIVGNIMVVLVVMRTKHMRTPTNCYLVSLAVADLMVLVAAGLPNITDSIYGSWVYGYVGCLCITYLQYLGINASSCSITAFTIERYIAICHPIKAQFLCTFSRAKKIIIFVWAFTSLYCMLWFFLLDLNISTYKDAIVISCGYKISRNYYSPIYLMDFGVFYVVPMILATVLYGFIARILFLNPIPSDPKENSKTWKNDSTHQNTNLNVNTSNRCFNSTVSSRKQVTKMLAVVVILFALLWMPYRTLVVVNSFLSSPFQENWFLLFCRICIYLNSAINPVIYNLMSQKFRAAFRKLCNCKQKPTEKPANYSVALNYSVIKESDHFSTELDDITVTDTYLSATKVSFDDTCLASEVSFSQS
Sequence of Nuclear receptor subfamily 1 group I member 2 (Rattus norvegicus) (Q9R1A7 whole entry, looked up): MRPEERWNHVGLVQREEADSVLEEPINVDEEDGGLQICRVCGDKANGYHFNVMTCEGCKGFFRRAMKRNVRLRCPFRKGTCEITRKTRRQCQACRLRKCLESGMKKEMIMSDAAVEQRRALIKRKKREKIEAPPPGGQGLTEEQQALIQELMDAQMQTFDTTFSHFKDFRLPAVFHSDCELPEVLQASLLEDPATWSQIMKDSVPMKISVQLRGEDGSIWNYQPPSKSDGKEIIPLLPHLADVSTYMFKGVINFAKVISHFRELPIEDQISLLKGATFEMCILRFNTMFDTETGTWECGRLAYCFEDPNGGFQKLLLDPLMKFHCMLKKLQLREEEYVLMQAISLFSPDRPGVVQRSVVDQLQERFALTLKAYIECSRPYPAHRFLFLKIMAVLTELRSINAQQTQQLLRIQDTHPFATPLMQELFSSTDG

Consider `O=C1OC(=O)c2cc([N+](=O)[O-])ccc21`, for which the Potency entry in test [1], in test [2], in test [3], in [4], in test [10] and in [12] was “inactive” throughout. The Potency result in test [15] was “inactive”. In addition, the call in [5], in [6], in test [7], in test [8], in test [9] and in test [11] was inactive. Besides, the compound was called inactive in test [13] and in test [14].

Consider `NC(=O)c1c(Cl)cccc1Cl`, for which the Potency result in [1], in test [2], in [4], in test [10] and in test [12] was “inactive” throughout. The result in test [16], in [5], in [6], in test [7], in [8] and in test [9] was inactive. Besides, the result in test [11], in test [13] and in test [14] was inactive. Also, in [15], the Potency is 0.0611 µM (active).

Take `CCCCCN(CCCCC)C(=O)C(CCC(=O)O)NC(=O)c1ccc(Cl)c(Cl)c1` (stereo not given): the Potency result in test [1], in test [2], in test [10], in [12] and in [15] was “inactive” in each case. Also, the result in [16], in test [5], in test [6], in test [7], in test [8] and in test [9] was inactive. In addition, the outcome in [11], in [13] and in test [14] was inactive.

With `CCN1CCCC1CNC(=O)c1cc(S(N)(=O)=O)ccc1OC` (stereo not given), the Potency entry in test [1], in [2] and in [10] was “inactive” each time. Further, the outcome in test [16], in test [5], in [6], in test [7], in test [8] and in test [9] was inactive. In addition, the call in test [11], in test [13] and in [14] was inactive.

Turning to `NCCNC(=O)c1ccc(Cl)cn1`, the Potency entry in test [1], in test [2], in test [4], in test [10], in [12] and in test [15] was “inactive” in each case. Moreover, the Potency result in test [18] is “inactive”. Moreover, the result in [16], in test [5], in [6], in [7], in [8] and in [9] was inactive. The outcome in test [11], in test [13] and in test [14] was inactive. Also, the max activation in test [17] is -1.85%.

For the compound `CC(C=O)Cc1ccc(C(C)C)cc1` (stereo not given), the Potency result in test [1], in test [2], in test [19], in [10], in test [12] and in test [15] was “inactive” throughout. Also, the result in test [16], in test [5], in test [6], in test [7], in test [8] and in [9] was inactive. The compound was called inactive in test [11], in test [13] and in test [14].

Regarding `CC(C)(C)C(=O)/C=C/c1ccc(Cl)cc1`, the Potency entry in [1], in [2], in test [4], in test [10] and in [12] was “inactive” throughout. Also, the outcome in test [16], in test [6], in test [7], in [8], in test [9] and in [11] was inactive. The result in [13] and in test [14] was inactive. Moreover, in test [15], the Potency was 54.5 µM (active).

As for `C1CCCCCCCCCCC1`, the activity change, negative = inhibition in test [1] was -0.259% [at 19 µM]; in [3], 0.992% [at 18.9 µM]. Further, the activation in [2] was -0.689% [at 19 µM]; in [7], 1.5% [at 15.8 µM]; in test [9] it was 1.06% [at 11.8 µM]; in test [15], 7.58% [at 19 µM]. The activity change, negative = cytotoxicity was 8.3% [at 18.9 µM] in test [4]; 1.68% [at 19 µM] in [19]; 5.27% [at 15.8 µM] in test [6]; 4.48% [at 19 µM] in test [10]; 2.86% [at 19 µM] in test [12]. Besides, the viability change, negative = cytotoxic in [5] was 13% [at 15.8 µM]. Also, the activity, negative = inhibition in test [8] is -13.6% [at 10.5 µM]. For the same compound, the caspase activation in test [11] was 0.953% [at 19 µM]. Moreover, in test [13], the caspase-3/7 activation is 0.0072% [at 19 µM].

For the compound `CC(C)(C)CC(C)(C)N`, the Potency result in test [1], in [4], in test [19], in [10], in test [12] and in [15] was “inactive” each time. Also, the outcome in test [16], in [5], in [6], in test [7], in test [11] and in test [13] was inactive. For the same compound, in [14], the compound was classed as inactive.
